Data from PubChem BioAssay (NCI).
Compounds without any hit were thinned out: in the full panel of roughly 83,000, 20% have a hit.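 Growth was measured after 48 h exposure to one concentration of compound in 96-well plates. Values under 10 count as active.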 Calls of active or inactive are those of the source.

Key:
Test in all cases: NCI-60 one-dose screen, 48 h (100 = growth as untreated, 0 = no growth, -100 = all killed)
Conditions in all cases: 10 µM unless noted
SK-MEL-2 melanoma = tested on: SK-MEL-2 melanoma
EKVX NSCLC = tested on: EKVX NSCLC
SN12C renal = tested on: SN12C renal
UO-31 renal = tested on: UO-31 renal
TK-10 renal = tested on: TK-10 renal
ACHN renal = tested on: ACHN renal
CAKI-1 renal = tested on: CAKI-1 renal
A498 renal = tested on: A498 renal
CCRF-CEM leukemia = tested on: CCRF-CEM leukemia
MOLT-4 leukemia = tested on: MOLT-4 leukemia
SR leukemia = tested on: SR leukemia
RPMI-8226 leukemia = tested on: RPMI-8226 leukemia
OVCAR-8 ovarian = tested on: OVCAR-8 ovarian
OVCAR-5 ovarian = tested on: OVCAR-5 ovarian
OVCAR-4 ovarian = tested on: OVCAR-4 ovarian
SK-OV-3 ovarian = tested on: SK-OV-3 ovarian
IGROV1 ovarian = tested on: IGROV1 ovarian
OVCAR-3 ovarian = tested on: OVCAR-3 ovarian
HS 578T breast = tested on: HS 578T breast
NCI/ADR-RES ovarian = tested on: NCI/ADR-RES ovarian

Measured: growth

O=C(Nc1ccccc1)N1CCN(c2cc(-c3cn(-c4ccccc4)nc3-c3cccc(O)c3)ccn2)CC1
inactive: SK-MEL-2 melanoma 57.4% | EKVX NSCLC 77.1% | SN12C renal 88.8% | UO-31 renal 55.1% | TK-10 renal 129% | ACHN renal 81.7% | CAKI-1 renal 70.3% | A498 renal 103% | CCRF-CEM leukemia 36.8% | MOLT-4 leukemia 33% | SR leukemia 19.2% | RPMI-8226 leukemia 32.5% | OVCAR-8 ovarian 43.9% | OVCAR-5 ovarian 106% | OVCAR-4 ovarian 84.2% | SK-OV-3 ovarian 98.1% | IGROV1 ovarian 84% | OVCAR-3 ovarian 98.2% | HS 578T breast 83.1% | NCI/ADR-RES ovarian 23.7%

Cn1cc(-c2nnc(N)nc2-c2c[nH]c3ccc(F)cc23)c2cccnc21
inactive: SK-MEL-2 melanoma 15.7% | EKVX NSCLC 62.4% | SN12C renal 45.9% | UO-31 renal 48.4% | TK-10 renal 82.4% | ACHN renal 54.6% | CAKI-1 renal 45.7% | A498 renal 86.2% | CCRF-CEM leukemia 47.9% | MOLT-4 leukemia 28.9% | SR leukemia 25.5% | RPMI-8226 leukemia 49.1% | OVCAR-8 ovarian 49.3% | OVCAR-5 ovarian 83.3% | OVCAR-4 ovarian 77.6% | SK-OV-3 ovarian 65.8% | IGROV1 ovarian 40.7% | OVCAR-3 ovarian 25.3% | HS 578T breast 42% | NCI/ADR-RES ovarian 72.9%

COc1ccc(/C=N/NC(=O)Cn2nc(Cc3ccc(OC)cc3)c3onc(C)c3c2=O)cc1
inactive: SK-MEL-2 melanoma 78.9% | EKVX NSCLC 61.5% | SN12C renal 27.5% | UO-31 renal 44.6% | TK-10 renal 79.4% | ACHN renal 12.8% | A498 renal 48.1% | CCRF-CEM leukemia 75.5% | MOLT-4 leukemia 78.7% | SR leukemia 53.4% | RPMI-8226 leukemia 53.7% | OVCAR-8 ovarian 45% | OVCAR-5 ovarian 52.2% | SK-OV-3 ovarian 25.9% | IGROV1 ovarian 77.6% | OVCAR-3 ovarian 50.8% | HS 578T breast 36.3% | NCI/ADR-RES ovarian 40.6%
active: CAKI-1 renal -27.2% | OVCAR-4 ovarian -9.28%

CNS(=O)(=O)c1ccc(Nc2ccc(C(F)(F)F)cc2)c(-c2cn(C)cn2)c1
active: UO-31 renal 9.13%
inactive: SK-MEL-2 melanoma 63.8% | EKVX NSCLC 49% | SN12C renal 41.9% | TK-10 renal 46.6% | ACHN renal 48.9% | CAKI-1 renal 60.8% | A498 renal 50.7% | CCRF-CEM leukemia 51.2% | MOLT-4 leukemia 37.1% | SR leukemia 51.6% | RPMI-8226 leukemia 35.6% | OVCAR-8 ovarian 52.6% | OVCAR-5 ovarian 68.3% | OVCAR-4 ovarian 70.1% | SK-OV-3 ovarian 86.8% | IGROV1 ovarian 35.5% | OVCAR-3 ovarian 54.7% | HS 578T breast 59.6% | NCI/ADR-RES ovarian 35%

CC(C)c1sc(NC(=O)c2cc(NC(=O)c3cc(NC(=O)c4nccn4C)cn3C)cn2C)nc1C(=O)NCCCN(C)C
inactive: SK-MEL-2 melanoma 80.8% | EKVX NSCLC 105% | SN12C renal 85.7% | UO-31 renal 98.1% | TK-10 renal 97.9% | ACHN renal 108% | CAKI-1 renal 102% | A498 renal 116% | CCRF-CEM leukemia 19.3% | MOLT-4 leukemia 65.8% | SR leukemia 17.5% | RPMI-8226 leukemia 104% | OVCAR-8 ovarian 81.2% | OVCAR-5 ovarian 105% | OVCAR-4 ovarian 75.3% | SK-OV-3 ovarian 60% | IGROV1 ovarian 82.5% | OVCAR-3 ovarian 70.9% | HS 578T breast 90.3% | NCI/ADR-RES ovarian 111%

COc1ccc(-c2nc3cc(C)ccc3n2CC(=O)N=Nc2c(O)[nH]c3ccccc23)cc1
inactive: SK-MEL-2 melanoma 58% | EKVX NSCLC 46% | UO-31 renal 53.7% | TK-10 renal 73.6% | CAKI-1 renal 53.3% | A498 renal 102% | CCRF-CEM leukemia 79.1% | MOLT-4 leukemia 13.2% | RPMI-8226 leukemia 59.3% | OVCAR-5 ovarian 13.8% | SK-OV-3 ovarian 47.8% | IGROV1 ovarian 59.3%
active: SN12C renal -91.7% | ACHN renal -12.5% | SR leukemia 0.97% | OVCAR-8 ovarian -58.1% | OVCAR-4 ovarian -25.3% | OVCAR-3 ovarian -33.8% | HS 578T breast 4.27% | NCI/ADR-RES ovarian -47.1%

COc1cc2c(c(OC)c1OC)C(=O)CC(c1cccc(NC(=O)c3cc(NC(=O)[C@H](C)N)ccc3Cl)c1)O2 (stereo not given in full)
active: MOLT-4 leukemia 8.42% | SR leukemia 9.41% | RPMI-8226 leukemia 4.69% | OVCAR-8 ovarian 9.03%
inactive: SK-MEL-2 melanoma 33.5% | EKVX NSCLC 48.4% | SN12C renal 51.8% | UO-31 renal 46.4% | TK-10 renal 101% | ACHN renal 50.4% | CAKI-1 renal 51.5% | A498 renal 80.7% | CCRF-CEM leukemia 12.4% | OVCAR-5 ovarian 88% | OVCAR-4 ovarian 44.4% | SK-OV-3 ovarian 102% | IGROV1 ovarian 70.3% | OVCAR-3 ovarian 25.7% | HS 578T breast 66.9% | NCI/ADR-RES ovarian 11.1%

Cc1ccc(S(=O)(=O)c2nc(S(=O)(=O)c3ccc(C)cc3)c(N3CCN(C)CC3)s2)cc1
inactive: SK-MEL-2 melanoma 49.4% | EKVX NSCLC 63.4% | SN12C renal 46.3% | UO-31 renal 69.5% | TK-10 renal 125% | ACHN renal 71.6% | CAKI-1 renal 60.9% | A498 renal 83.5% | CCRF-CEM leukemia 19.7% | MOLT-4 leukemia 30% | SR leukemia 16.1% | RPMI-8226 leukemia 52.2% | OVCAR-8 ovarian 48% | OVCAR-5 ovarian 94.1% | OVCAR-4 ovarian 62.5% | SK-OV-3 ovarian 124% | IGROV1 ovarian 77.1% | OVCAR-3 ovarian 46.1% | HS 578T breast 81.1% | NCI/ADR-RES ovarian 44.4%

Cn1cc(-c2cc(N)n3nc(-c4cn(C)c5ncccc45)cc3n2)c2cccnc21
inactive: SK-MEL-2 melanoma 95.8% | EKVX NSCLC 95% | SN12C renal 90% | UO-31 renal 89.2% | TK-10 renal 86% | ACHN renal 109% | CAKI-1 renal 86.5% | A498 renal 87.2% | CCRF-CEM leukemia 85.2% | MOLT-4 leukemia 53.5% | SR leukemia 51.1% | RPMI-8226 leukemia 54.3% | OVCAR-8 ovarian 61.3% | OVCAR-5 ovarian 92.8% | OVCAR-4 ovarian 71.4% | SK-OV-3 ovarian 99.8% | IGROV1 ovarian 98% | OVCAR-3 ovarian 96.7% | HS 578T breast 89.2% | NCI/ADR-RES ovarian 68.6%

CC(C)(C)OC(=O)/C=C/c1cccc2c1C(=O)NC(C)(c1cc3cc(Cl)ccc3oc1=O)N2 (stereo not given)
active: MOLT-4 leukemia -14.6% | SR leukemia 8.86% | RPMI-8226 leukemia 1.99%
inactive: SK-MEL-2 melanoma 43.6% | EKVX NSCLC 36.2% | SN12C renal 50% | UO-31 renal 20.8% | TK-10 renal 66.2% | ACHN renal 19.6% | CAKI-1 renal 42.4% | A498 renal 102% | CCRF-CEM leukemia 24.2% | OVCAR-8 ovarian 39.1% | OVCAR-5 ovarian 67.1% | OVCAR-4 ovarian 43.9% | SK-OV-3 ovarian 47.6% | IGROV1 ovarian 44.7% | OVCAR-3 ovarian 43.8% | HS 578T breast 65.1% | NCI/ADR-RES ovarian 25.4%

COc1c(F)ccc(C(=O)Nc2ccc3nc(NC(=O)C4CCCN(S(=O)(=O)c5ccc(Br)c(F)c5)C4)sc3c2)c1F (stereo not given)
inactive: SK-MEL-2 melanoma 88.6% | EKVX NSCLC 88.5% | SN12C renal 87.7% | UO-31 renal 72.1% | TK-10 renal 122% | ACHN renal 81.5% | CAKI-1 renal 72.7% | A498 renal 112% | CCRF-CEM leukemia 87.4% | MOLT-4 leukemia 42.5% | SR leukemia 47.2% | RPMI-8226 leukemia 52% | OVCAR-8 ovarian 98.1% | OVCAR-5 ovarian 102% | OVCAR-4 ovarian 75.4% | SK-OV-3 ovarian 102% | IGROV1 ovarian 82.2% | OVCAR-3 ovarian 96.8% | HS 578T breast 72.8% | NCI/ADR-RES ovarian 83.4%

Cn1cc(-c2cc(N)n3nc(-c4cn(C)c5ccccc45)cc3n2)c2cc(Cl)ccc21
inactive: SK-OV-3 ovarian 72.1%
active: SK-MEL-2 melanoma -87.4% | EKVX NSCLC -31% | SN12C renal -53.9% | UO-31 renal -88.5% | TK-10 renal -42.9% | ACHN renal -28.2% | CAKI-1 renal -82.5% | A498 renal -24.8% | CCRF-CEM leukemia -5.76% | MOLT-4 leukemia -6.02% | SR leukemia 4.5% | RPMI-8226 leukemia -8.66% | OVCAR-8 ovarian -91% | OVCAR-5 ovarian -13.9% | OVCAR-4 ovarian -34.5% | IGROV1 ovarian -4.76% | OVCAR-3 ovarian -44.6% | HS 578T breast -11.1% | NCI/ADR-RES ovarian -11.5%

COc1cccc(-c2nc(Nc3ccc(S(N)(=O)=O)cc3)c3ccccc3n2)c1
active: RPMI-8226 leukemia 6.94%
inactive: SK-MEL-2 melanoma 46.6% | EKVX NSCLC 45.5% | SN12C renal 44.6% | UO-31 renal 17.4% | TK-10 renal 47.3% | ACHN renal 17.7% | CAKI-1 renal 25.2% | A498 renal 23.9% | CCRF-CEM leukemia 18.7% | MOLT-4 leukemia 16.8% | SR leukemia 23.6% | OVCAR-8 ovarian 35.5% | OVCAR-5 ovarian 72.5% | OVCAR-4 ovarian 35.1% | SK-OV-3 ovarian 73.5% | IGROV1 ovarian 42.4% | OVCAR-3 ovarian 22.9% | HS 578T breast 44% | NCI/ADR-RES ovarian 26.4%

CCOC(=O)/C=C/c1cccc2c1C(=O)NC(C)(c1cc3cc(Br)ccc3oc1=O)N2 (stereo not given)
inactive: EKVX NSCLC 43.8% | SN12C renal 53.3% | UO-31 renal 19.8% | TK-10 renal 58.4% | ACHN renal 28.1% | CAKI-1 renal 20.2% | A498 renal 59.8% | CCRF-CEM leukemia 36.8% | MOLT-4 leukemia 30.4% | SR leukemia 27.7% | RPMI-8226 leukemia 32% | OVCAR-8 ovarian 37.8% | OVCAR-5 ovarian 76.4% | OVCAR-4 ovarian 40.2% | SK-OV-3 ovarian 38.6% | IGROV1 ovarian 18.2% | OVCAR-3 ovarian 48.4% | HS 578T breast 63.2% | NCI/ADR-RES ovarian 42.2%
active: SK-MEL-2 melanoma 5.72%
